Assay outcomes (PubChem BioAssay)
Hits are enriched below; roughly 0.5% of the tested compounds scored in any of these assays.
Tat transport: E. coli Tat export inhibitors, primary screen, MC4100, TorA-mCherry reporter, fluorescence, single point. inhibition, % at 10 µM. actives 0.036% (n = 340,000);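 active means mean replicate inhibition at least 50% and at least half of replicates individually reaching 50%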;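 further: exported cargo escapes ClpAP degradation while cytoplasmic cargo is degraded and loses fluorescence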
E coli growth-1: E. coli V3065 growth inhibition, primary screen, counter-screen for AddAB inhibitor project, absorbance, OD600; 18 h; inhibition, % at 11.9 µM; actives 0.27% (n = 330,000); AID 449728, 2010;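 active means inhibition above the campaign's mean inhibition across all tested compounds plus 3 SD, cut at about 9.9% in these data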;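 further: uninfected addAB+ strain grown without phage in ampicillin broth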
AddAB inh: growth inhibition of E. coli expressing H. pylori AddAB, primary screen, AddAB inhibitor project, absorbance; inhibition, % at 11.9 µM; actives 0.29% (n = 330,000); in the data active means inhibition above about 12%
E coli growth-2: E. coli growth inhibition, primary screen, OD600; actives 0.21% (n = 330,000); Escherichia coli growth, 23 h; hits give low values; OD600 absorbance (no concentration beside the values);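 active means OD600 absorbance below the run mean of sample wells minus 3.6 SD, in any replicate, cut at about 0.56 in these data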
phage Ecoli inh: growth loss of phage-infected E. coli, primary screen, RecBCD inhibitor project, absorbance, with phage, HTS; inhibition, % at 11.9 µM; AID 651602, 2012; actives 0.26% (n = 360,000); in the data active means inhibition above about 11%
AddAB confirm: growth loss of phage-infected E. coli expressing H. pylori AddAB, confirmation, AddAB inhibitor project, absorbance, E. coli V3065, T4 phage, triplicate. OD; T4 phage with gene 2 nonsense mutations. shares compounds with AddAB inh. actives 64% (n = 880). inhibition, % at 11.9 µM;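 active means mean inhibition above a set limit taken from the earlier primary screen, cut at about 13% in these data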;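 further: higher means less bacterial growth since AddAB block lets phage replicate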
RecBCD counter: growth loss of RecBCD+ E. coli with mutant T4 phage, counter-screen for AddAB inhibitor project, absorbance, V66 E. coli | OD growth | inhibition, % at 11.9 µM | shares compounds with AddAB inh | actives 73% (n = 880);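 active means mean inhibition above the mean of solvent-only control wells plus 3 SD, cut at about 4% in these data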;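 further: optical density read after an 18 h incubation at 37 °C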
Bact viability: bacterial viability inhibition counter-screen, confirmation, counter-screen for AddAB inhibitor project, absorbance; shares compounds with AddAB inh; actives 35% (n = 880); inhibition, % at 11.9 µM; absorbance (AddAB counterscreen); in the data active means inhibition above about 25%
RecBCD conf: growth loss of phage-infected RecBCD+ E. coli, confirmation, RecBCD inhibitor project, absorbance, E. coli V66, T4 gene 2 phage; shares compounds with phage Ecoli inh; E. coli V66 + T4 2- phage, growth OD; actives 45% (n = 890); inhibition, % at 11.9 µM; AID 651982, 2013;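 active means mean inhibition over triplicates exceeding the hit threshold derived in the original primary screen, cut at about 11% in these data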
Ecoli viability: E. coli viability inhibition, counter-screen for RecBCD inhibitor project, absorbance, high throughput. shares compounds with phage Ecoli inh. absorbance (OD) growth. inhibition, % at 11.9 µM. actives 29% (n = 890); in the data active means inhibition above about 20%;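 further: E. coli strain V66 grown with compound alone and no phage infection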
AddAB counter: growth loss of phage-infected AddAB-carrying E. coli, confirmation, counter-screen for RecBCD inhibitor project, absorbance, E. coli V3065, T4 phage. shares compounds with phage Ecoli inh. E. coli expressing H. pylori AddAB + T4 phage, OD growth; gene 2 mutant T4, recBCD-deleted host. inhibition, % at 11.9 µM. actives 45% (n = 890). AID 651984, 2013;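 active means mean inhibition above the solvent-only control wells' mean plus 3 SD, cut at about 22% in these data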;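 further: higher means less bacterial growth from phage killing when AddAB is blocked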
Each line names hits and unclear results; the compound was inactive in the other large screens (follow-up assays come after a bar, where shown).

CCC(=O)Nc1sc(Cc2ccc3c(c2)OCO3)c(C)c1C(N)=O	none
Cc1c(C(=O)NN=Cc2ccoc2)cccc1[N+](=O)[O-]	none (no result: Tat transport, E coli growth-1, AddAB inh, phage Ecoli inh)
Nc1nc(=S)c2[nH]cnc2[nH]1	E coli growth-1 77.0, AddAB inh 92.2, phage Ecoli inh 66.4 (no result: E coli growth-2) | AddAB confirm 90.8 | RecBCD counter 60.5 | Bact viability 73.9 | RecBCD conf 56.7 | Ecoli viability 66.8 | AddAB counter 84.2
O=C(CNc1ccccc1)N/N=C/c1ccc([N+](=O)[O-])o1	E coli growth-1 16, AddAB inh 17, phage Ecoli inh 12 (no result: E coli growth-2) | AddAB confirm 84 | RecBCD counter 12 | Bact viability 28 | RecBCD conf inactive | Ecoli viability inactive | AddAB counter 59
O=C(NNC(=O)C1CCN(S(=O)(=O)c2ccc(Cl)cc2)CC1)c1ccccc1O	AddAB inh 12, phage Ecoli inh 12 (no result: E coli growth-2) | AddAB confirm inactive | RecBCD counter 7.3 | Bact viability inactive | RecBCD conf inactive | Ecoli viability inactive | AddAB counter inactive
COc1ccc(NC(=O)Cn2cc(C(=O)c3ccco3)c3ccccc32)cc1	E coli growth-1 18.4, AddAB inh 16.2, phage Ecoli inh 18.1 | AddAB confirm 12.8 | RecBCD counter 13.0 | Bact viability inactive | RecBCD conf inactive | Ecoli viability inactive | AddAB counter inactive
CC(=NNc1nncc2ccccc12)c1ccc(O)cc1	none (no result: Tat transport, E coli growth-1, AddAB inh, phage Ecoli inh)
CCOC(=O)c1cn(-c2ccc([N+](=O)[O-])cc2)c2cc(Cl)c([N+](=O)[O-])cc2c1=O	none
O=C(Nc1nnc(-c2ccccc2)o1)c1ccc(Cl)cc1	AddAB inh 13.3, E coli growth-2 0.333, phage Ecoli inh 24.0 | AddAB confirm 32.9 | RecBCD counter 27.4 | Bact viability inactive | RecBCD conf 18.5 | Ecoli viability 20.2 | AddAB counter inactive
CCCCC(=O)NC(c1ccc(N(C)C)cc1)c1ccc2cccnc2c1O (stereo not given)	E coli growth-1 35.4, AddAB inh 24.8, phage Ecoli inh 23.0 (no result: E coli growth-2) | AddAB confirm 29.6 | RecBCD counter 22.6 | Bact viability inactive | RecBCD conf 13.1 | Ecoli viability inactive | AddAB counter inactive
CCC(=O)NC(c1ccc(OC)cc1)c1cc(Cl)c2cccnc2c1O (stereo not given)	E coli growth-1 23.1, AddAB inh 26.1, phage Ecoli inh 20.5 | AddAB confirm 20.6 | RecBCD counter 22.6 | Bact viability inactive | RecBCD conf 12.8 | Ecoli viability inactive | AddAB counter 21.5
O=[N+]([O-])c1ccc(-c2cnc(NO)nc2)cc1	E coli growth-1 30.8, AddAB inh 32.9, phage Ecoli inh 30.7 | AddAB confirm 42.4 | RecBCD counter 30.2 | Bact viability 39.8 | RecBCD conf 30.8 | Ecoli viability 35.9 | AddAB counter 44.9
O=C(O)c1cccc(NC(=S)N/N=C/c2ccccn2)c1	E coli growth-1 16.5, AddAB inh 17.3, phage Ecoli inh 23.1 (no result: E coli growth-2) | AddAB confirm 19.4 | RecBCD counter 17.0 | Bact viability inactive | RecBCD conf 11.4 | Ecoli viability inactive | AddAB counter inactive
O=[N+]([O-])c1ccc(Cl)c2cccnc12	none
CCCCC(=O)NC(c1ccco1)c1cc(Cl)c2cccnc2c1O (stereo not given)	E coli growth-1 24.1, AddAB inh 16.4, phage Ecoli inh 20.6 | AddAB confirm 17.7 | RecBCD counter 17.6 | Bact viability inactive | RecBCD conf inactive | Ecoli viability inactive | AddAB counter inactive
Cc1cc(C)nc(Nc2cccc(C(F)(F)F)c2)n1	none
CN1CCN(c2c(F)cc3c(=O)c(C(=O)O)cn4c3c2OCN4C)CC1	Tat transport 138.5, E coli growth-1 98.7, AddAB inh 98.6, E coli growth-2 0.07, phage Ecoli inh 99.1 | AddAB confirm 100.8 | RecBCD counter 100.2 | Bact viability 100.8 | RecBCD conf 102.0 | Ecoli viability 102.5 | AddAB counter 102.6
CCC(=O)NC(c1ccc(C)cc1)c1ccc2cccnc2c1O (stereo not given)	E coli growth-1 29, AddAB inh 24, phage Ecoli inh 24 (no result: E coli growth-2) | AddAB confirm 22 | RecBCD counter 24 | Bact viability inactive | RecBCD conf 15 | Ecoli viability 21 | AddAB counter 29
CCCC(=O)NC(c1ccc(N(C)C)cc1)c1c(O)ccc2ccccc12 (stereo not given)	none
CCN(CC)c1ccc(C(=O)NNC(=O)CCl)cc1	none (no result: E coli growth-2)
COc1ccc(CC2CN3C(=NCC3C(C)C)N2CC(C)NC(=O)c2ccc(C)c(Br)c2)cc1 (stereo not given)	none (no result: Tat transport, E coli growth-1, AddAB inh, phage Ecoli inh)
C(CCc1ccccc1)=Nn1cnnc1	none (no result: Tat transport, E coli growth-1, AddAB inh, phage Ecoli inh)
Cc1cc(C)c(C)c(S(=O)(=O)N2CCC(C(=O)NNC(=O)c3ccccc3O)CC2)c1C	AddAB inh 14.9, phage Ecoli inh 11.7 | AddAB confirm inactive | RecBCD counter 8.1 | Bact viability inactive | RecBCD conf inactive | Ecoli viability inactive | AddAB counter inactive
c1ccc(N2CCN(c3nc(NCc4ccco4)c4ccccc4n3)CC2)cc1	none
CCCC(=O)NC(c1ccc(C(C)C)cc1)c1ccc2cccnc2c1O (stereo not given)	E coli growth-1 27, AddAB inh 26, phage Ecoli inh 21 (no result: E coli growth-2) | AddAB confirm 21 | RecBCD counter 19 | Bact viability inactive | RecBCD conf 14 | Ecoli viability inactive | AddAB counter inactive
